Sfp PPTase inh: blocks B. subtilis Sfp PPTase activity | Biochemical Sfp PPTase activity, qHTS | Potency, µM, without a hit: largest response in the series, negative = inhibition, usual class: inhibitors | 310,000 compounds, 3.5% hits | AID 1490;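 note: the enzyme is Sfp with the accession as filed and its product quenches rhodamine fluorescence; 0% = enzyme reaction without inhibitor and -100% = no enzyme wells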
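Fluorescence-quenching assay: 15 nM Sfp-PPTase preincubated 15 min at room temperature with compound, then 5 uM rhodamine-CoA and 12.5 uM BHQ-2-labelled YbbR peptide added. Fluorescence (ex 525/em 598 nm) read at start and after 30 min; difference gives rate.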
HP1b chromo inh: HP1-beta chromodomain-methylated histone interaction inhibition; P83916; AlphaScreen HP1-beta / biotin-H3K9me3 peptide binding; Potency, µM (top dose mostly 114 µM), inactives show at the top dose activity change, negative = inhibition, actives largely listed as inhibitors; 390,000 compounds, 0.56% hits; AID 540317; note: nearly all actives have a fitted effect of over 70% in size
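AlphaScreen: HP1-beta (50 nM) preformed 30 min with biotin-H3(1-18)K9me3 peptide (50 nM) in PBS pH 7.4, 0.01% Tween-20. Compound added for 30 min at RT, then streptavidin donor/nickel chelate acceptor beads (10 ug/mL) for 30 min.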
L3MBTL1 inh: inhibitors of human L3MBTL1. Q9Y468. AlphaScreen L3MBTL1–H3K9me1 peptide binding. Potency, µM (doses to about 57.1 µM), for the others: at the highest dose activity, negative = inhibition, hits mostly inhibitors. 230,000 compounds, 0.66% hits. AID 485360; note: % is set by controls: 0 for no effect and ±100 for the full control effect; nearly all actives have a fitted effect of over 60% in size
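First, the protein-peptide complex forms for 30 min at room temperature (L3MBTL1 50 nM, biotinylated H3K9me1 peptide 75 nM). Next, compounds are pin-transferred and incubated 30 min. Finally, AlphaScreen beads are added and read after 30 min.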
BAZ2B inh: blocks human BAZ2B; Q9UIF8; AlphaScreen BAZ2B-H3K14Ac peptide displacement; Potency, µM (highest dose often 114 µM), for the others: top-dose activity change, negative = inhibition, usual class: inhibitors; 360,000 compounds, 4.4% hits; AID 504333; note: % is set by controls: 0 for no effect and ±100 for the full control effect; nearly all actives have a fitted effect of over 60% in size
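AlphaScreen displacement of biotin-H3(5-23)K14Ac peptide (50 nM final) from BAZ2B (50 nM final) in PBS pH 7.4, 0.01% Tween-20; complex preformed 30 min RT, then compounds (top 110 uM) 30 min RT, beads 20 min dark.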
G9a block: inhibitors of human histone lysine methyltransferase G9a | Q96KQ7 | G9a H3K9 monomethylation, AlphaScreen, 2 h | Potency, µM (doses to about 102 µM), inactives show top-dose activity, negative = inhibition, actives largely listed as inhibitors | 350,000 compounds, 8.8% hits | AID 504332; note: % is set by controls: 0 for no effect and ±100 for the full control effect; nearly all actives have a fitted effect of over 75% in size
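AlphaScreen detection with an anti-monomethyl H3K9 antibody quantified product after a 2 h room-temperature reaction containing 500 nM biotinylated H3K9 peptide, 20 µM SAM and 20 nM enzyme, which had been preincubated 15 min with compound.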
JMJD2A Tudor: inhibitors of human JMJD2A Tudor domain. Potency, µM (highest dose often 114 µM), inactives show at the highest dose activity change, negative = inhibition, usual class: inhibitors. AID 504339. AlphaScreen JMJD2A-Tudor / H3K4me3 peptide binding. 390,000 compounds, 4.4% hits. O75164; note: % is set by controls: 0 for no effect and ±100 for the full control effect; nearly all actives have a fitted effect of over 50% in size
Target sequence (O75164 whole entry, looked up, the tested form may be a part): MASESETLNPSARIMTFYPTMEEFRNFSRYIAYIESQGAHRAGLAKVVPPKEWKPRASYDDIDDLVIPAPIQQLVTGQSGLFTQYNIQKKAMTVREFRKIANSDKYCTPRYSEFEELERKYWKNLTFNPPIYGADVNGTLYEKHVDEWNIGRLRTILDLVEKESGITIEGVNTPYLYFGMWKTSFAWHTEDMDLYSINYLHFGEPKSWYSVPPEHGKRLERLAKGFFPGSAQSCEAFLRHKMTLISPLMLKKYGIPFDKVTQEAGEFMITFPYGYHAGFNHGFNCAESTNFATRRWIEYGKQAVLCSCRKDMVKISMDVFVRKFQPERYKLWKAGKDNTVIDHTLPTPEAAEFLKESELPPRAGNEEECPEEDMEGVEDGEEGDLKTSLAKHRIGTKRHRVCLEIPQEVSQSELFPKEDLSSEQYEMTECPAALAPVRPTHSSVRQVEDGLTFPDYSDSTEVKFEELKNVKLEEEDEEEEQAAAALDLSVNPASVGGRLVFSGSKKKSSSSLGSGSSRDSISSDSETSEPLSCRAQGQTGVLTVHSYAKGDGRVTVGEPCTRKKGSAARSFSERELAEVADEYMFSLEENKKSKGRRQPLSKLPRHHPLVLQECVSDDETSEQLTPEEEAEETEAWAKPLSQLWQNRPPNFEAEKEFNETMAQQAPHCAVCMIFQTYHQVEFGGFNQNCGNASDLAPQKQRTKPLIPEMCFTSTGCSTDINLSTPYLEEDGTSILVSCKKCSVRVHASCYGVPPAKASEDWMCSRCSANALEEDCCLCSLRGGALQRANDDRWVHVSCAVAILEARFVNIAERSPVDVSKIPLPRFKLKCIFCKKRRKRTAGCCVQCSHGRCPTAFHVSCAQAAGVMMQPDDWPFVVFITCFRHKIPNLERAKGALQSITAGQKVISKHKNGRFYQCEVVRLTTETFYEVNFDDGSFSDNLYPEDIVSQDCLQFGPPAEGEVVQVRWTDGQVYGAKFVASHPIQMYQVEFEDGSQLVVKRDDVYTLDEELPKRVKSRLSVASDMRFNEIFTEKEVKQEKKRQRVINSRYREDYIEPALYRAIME
* = called active by the depositor; ? = inconclusive; . = no result given; [ ] = another dose, or the depositor's remark. Hits are enriched below; roughly 12% of the tested compounds scored in any of these assays. Calls come from the whole dose curve; as a rule, active = well fitted curve in the direction sought with a large enough effect; inconclusive = small, poorly fitted or top-dose-only effect, or another doubt; inactive = no such curve, though single readings can be large; an effect the other way counts as inactive or inconclusive. Potency is the fitted concentration of half-maximal effect.

SMILES | Sfp PPTase inh | HP1b chromo inh | L3MBTL1 inh | BAZ2B inh | G9a block | JMJD2A Tudor
Cc1oc2c(c1C(=O)O)C(=O)c1ccccc1C2=O | ? | 47% | ? | 0% | 10µM* | -7%
CC(C)N=c1scc(-c2ccco2)n1/N=C/c1ccc(O)c(O)c1 | ? | ? | ? | 32µM* | ? | 40µM*
CCCCNC(=O)c1ccc2c(c1)N(Cc1ccc(F)cc1)C(=O)c1ccccc1S2=O (stereo unspecified) | . | 16% | . | -4% | -14%[59 µM] | -14%
CC[C@H](NC(C)C)[C@H](O)c1ccc(O)c2[nH]c(=O)ccc12 | ? | . | . | . | 17%[59 µM] | .
COc1ccc(C(=O)N2CCC3(CCCN(c4ccccc4)C3)CC2)cc1 | -2% | . | . | . | -5%[12.7 µM] | .
Cc1cccc2c(=O)cc(C(F)(F)F)[nH]c12 | 8% | 13% | 13% | 6% | . | 6%
CCN(CC)CCNC(=S)Nc1ccc2nc(N3CCN(CC)CC3)cc(C)c2c1 | 13% | -7% | . | -11% | 45µM* | -20%
CCOc1ccc(C(=O)NCC(=O)OCc2cc(C(C)=O)ccc2OC)cc1 | -7% | 5% | 0% | 8% | 45µM* | -4%
O=C(NCCOc1ccccc1)c1cc([N+](=O)[O-])ccc1N1CCOCC1 | . | 15% | 4% | 1% | 34%[12.7 µM] | -19%
Cc1ccc(C(=O)Nc2ncccc2O)o1 | . | -17% | -2% | ? | 6%[12.7 µM] | 3.5µM*
O=C(c1csnn1)N1CCC2(CCCN(c3cccc(-c4ccccc4)c3)C2)CC1 | -13% | . | . | . | 12%[12.7 µM] | .
NCc1nc2cccnc2n1Cc1ccccc1Cl | . | 39% | . | . | ? | ?
CCn1c(SCC(=O)N2c3ccccc3Sc3ccccc32)nnc1-c1ccco1 | ? | -7% | 15%[11.4 µM] | ? | 6.3µM* | ?
Nc1ccc2cc3ccc(N)cc3nc2c1 | -24% | . | . | . | 28µM* | .
CCN(C(=O)CCS(=O)(=O)c1cc(Br)cc2c1N(C(=O)C1CC1)CC2)c1cccc(C)c1 | . | 24% | . | 3% | -20%[59 µM] | -9%
O=C1c2ccccc2C(=O)N1c1cncc2ccccc12 | . | . | . | . | . | -28%
COc1cc(OC)c(N(C)C(=O)Cn2ncc3c([nH]c4ccccc43)c2=O)cc1Cl | . | -16% | . | -12% | -5%[59 µM] | -18%
N#CC1=C(N)SC(N)=C(C#N)C1c1ccoc1 | -79% | . | 5µM* | 25µM* | 2µM* | .
CC(C)(C)OC(=O)[C@H](CCCCN)NC(=O)c1nc[nH]c1C(=O)NCCCCCN | . | 1% | -3% | ? | -10%[12.7 µM] | -22%
CCN(CC)C(=O)CSc1ncccc1-c1nc2ccccc2[nH]1 | 6% | 34% | 2% | -12% | 50µM* | -14%
Cc1ccc(C(=O)Nc2ccc(C(=O)N/N=C/c3ccncc3)cc2)cc1 | -17% | . | ? | ? | 32µM* | .
C=CCn1c(C)c(/C=C/c2cc[n+](C)cc2)c2ccccc21 | -3% | 24% | 0% | 3% | 45µM* | -8%
Cn1c(=O)c2c([nH]c(=S)n2Cc2ccc(Cl)cc2)n(C)c1=O | 20µM* | ? | -3% | 22µM* | 1.3µM* | 5.6µM*
CCOc1cc(/C=C2/C(=N)N3C(=NC2=O)SN=C3S(=O)(=O)CC)ccc1OC(=O)c1ccco1 | 11% | -14%[57 µM] | . | -34% | 40µM* | ?
CC(C)(Oc1ccc(Cl)cc1)C(=O)Nc1ccc(-c2nc3ncccc3o2)cc1 | . | 30% | . | 0%[57.1 µM] | 10%[59 µM] | -15%
SMILES | Sfp PPTase inh | HP1b chromo inh | L3MBTL1 inh | BAZ2B inh | G9a block | JMJD2A Tudor
O=C(COC(=O)CNC(=O)C1CCCCC1)NC1CC1 | . | 14%[57 µM] | . | . | . | -6%[57.1 µM]
Cc1occc1C(=O)Nc1sc2c(c1C(N)=O)CCCCC2 | 25µM* | -3% | 27%[11.4 µM] | -37% | 13µM* | -29%
CC(=O)Nc1cccc(C(=O)O)n1 | ? | 14% | 11% | 22µM* | 8.9µM* | ?
CC(C)c1nc2sc3c(c2c(=O)o1)CCCC3 | -13% | 35% | -2% | 3% | 12%[59 µM] | 17%
O=C(Nc1ccc2nc(-c3cccs3)c(-c3cccs3)nc2c1)N1CCOCC1 | 7% | 20% | -8% | 9% | 13%[59 µM] | 5%
O=C1C=CC(=O)N1c1ccc(OC(F)F)cc1 | ? | 20µM* | -2% | ? | 1.4µM* | 16µM*
COc1ccc(N2C(=O)NC(NS(=O)(=O)c3ccccc3)(C(F)(F)F)C2=O)cc1 (stereo unspecified) | 11% | 48% | . | -15% | 5% | -11%
Cc1noc(C)c1-c1nc(NCCN2CCOCC2)c2ccccc2n1 | -29% | . | . | . | -44%[0.501 µM] | .
O=C(O)CCc1ccc(-c2ccc(Br)cc2)n1CC(=O)O | -34% | 9% | ? | ? | ? | -25%
COc1cccc(C(=O)Nc2nc(C)cs2)c1 | 6% | 45% | 4% | -20% | 0%[59 µM] | 11%
O=C1C=CC(=O)N1c1ccccc1N1C(=O)C=CC1=O | . | 2.8µM* | . | . | . | 2.8µM*
COc1ccc(-c2ccc3c(N)c(C(=O)NC(C)C)sc3n2)cc1OC | ? | 76% | 29% | -1% | -44% | 23%
CC(C)C[C@H](NC(=O)[C@H](Cc1ccccc1)NC(=O)CNC(=O)[C@H](CCC(=O)O)NC(=O)[C@H](CCCNC(=N)N)NC(=O)[C@H](C)NC(=O)[C@H](C)NC(=O)[C@@H](N)CC(=O)O)C(=O)N[C@@H](CC(=O)O)C(=O)N[C@H](C(=O)N[C@@H](CC(C)C)C(=O)N[C@H](C(=O)N[C@H](C(=O)N[C@@H](CC(C)C)C(=O)N[C@@H](Cc1cnc[nH]1)C(=O)N[C@@H](CCCNC(=N)N)C(=O)N[C@@H](C)C(=O)NCC(=O)N[C@@H](C)C(=O)N[C@@H](CCCNC(=N)N)C(=O)O)C(C)C)C(C)C)[C@@H](C)O | 7% | . | . | . | . | .
CCCN(CCC)CCNC(=O)CCC(=O)Nc1ccc2nc(N3CCN(C)CC3)cc(C)c2c1 | -4% | 18% | . | -14% | ? | -12%
COc1ccc(NCc2nnc(SCC(=O)c3ccc(C)cc3)o2)cc1 | -8% | -23% | . | ? | 14µM* | ?
O=C(O)c1cccc(N=NN2CCOCC2)c1 | 7% | 38% | 2% | -23% | 16µM* | -7%
CCCCNc1nc2c(S(=O)(=O)c3ccc(Br)cc3)nnn2c2ccsc12 | . | 19% | . | -19% | -22%[59 µM] | -14%
Cc1ccc(CCNC(=O)c2cn(C)c3ccc(S(=O)(=O)N(C)C4CCCCC4)cc3c2=O)cc1 | . | -1% | . | . | -5%[59 µM] | -28%
Cc1cccc2c1-c1sc(C(=O)N3CCN(c4ccccc4)CC3)cc1CO2 | . | 48% | . | -1% | 3%[59 µM] | -1%
COc1ccc(-c2nnc(C3CCN(C(=O)c4ccccc4F)CC3)o2)cc1 | . | -3% | . | ? | 14µM* | 56µM*
C=CCN(CC=C)CCCOc1ccc(C)cc1OC | -23% | ? | -6% | 25µM* | 25µM* | 0.32µM*
CC1=C(C(=O)Nc2ccc([N+](=O)[O-])cc2)C(c2cccc(C(F)(F)F)c2)NC(=S)N1c1ccccc1 (stereo unspecified) | 14% | -9% | . | -36% | -3% | ?

Screening results (PubChem)
